Experiment [1] deals with Tyrosine-protein kinase CSK (Homo sapiens) (UniProt P41240). The note with it: at 1 µM.
The target of experiment [2] is T1, Discoidin domain-containing receptor 2 (Homo sapiens) (UniProt Q16832).
T1 sequence (whole entry): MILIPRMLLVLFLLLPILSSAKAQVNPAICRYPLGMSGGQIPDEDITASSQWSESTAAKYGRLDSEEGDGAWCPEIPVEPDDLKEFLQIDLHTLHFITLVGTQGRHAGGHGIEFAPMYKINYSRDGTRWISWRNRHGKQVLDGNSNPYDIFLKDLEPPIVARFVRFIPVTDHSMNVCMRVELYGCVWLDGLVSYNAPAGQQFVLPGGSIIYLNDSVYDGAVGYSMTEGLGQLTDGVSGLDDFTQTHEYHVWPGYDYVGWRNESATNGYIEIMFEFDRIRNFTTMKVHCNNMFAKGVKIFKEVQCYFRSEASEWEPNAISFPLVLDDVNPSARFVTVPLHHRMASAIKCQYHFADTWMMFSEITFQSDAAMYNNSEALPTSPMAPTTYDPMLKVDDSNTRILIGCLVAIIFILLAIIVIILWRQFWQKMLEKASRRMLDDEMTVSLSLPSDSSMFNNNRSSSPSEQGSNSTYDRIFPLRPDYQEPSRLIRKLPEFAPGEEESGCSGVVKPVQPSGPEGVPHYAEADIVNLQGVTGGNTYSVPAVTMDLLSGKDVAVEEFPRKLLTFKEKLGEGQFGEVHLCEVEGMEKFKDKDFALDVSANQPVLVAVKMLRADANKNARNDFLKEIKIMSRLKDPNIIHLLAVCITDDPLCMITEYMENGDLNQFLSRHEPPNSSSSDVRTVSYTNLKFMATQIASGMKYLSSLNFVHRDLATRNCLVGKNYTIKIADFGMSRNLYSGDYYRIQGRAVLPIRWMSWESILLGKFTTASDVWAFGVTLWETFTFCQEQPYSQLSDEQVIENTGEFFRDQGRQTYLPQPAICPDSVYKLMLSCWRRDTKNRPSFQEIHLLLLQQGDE
Conditions: at 0.1 µM.

Experiment [3] has as its target T1, Discoidin domain-containing receptor 2 (Homo sapiens). The note with it: at 1 µM.
Experiment [4] has as its target Epidermal growth factor receptor (Homo sapiens) (UniProt P00533). Conditions: at 0.1 µM.
For experiment [5] the target is unchanged. The note with it: at 1 µM.
Experiment [6] deals with Epidermal growth factor receptor (Homo sapiens), P00533 [L858R]. The note with it: at 0.1 µM.
Epidermal growth factor receptor (Homo sapiens), P00533 [L858R], sequence (P00533 whole entry L858R): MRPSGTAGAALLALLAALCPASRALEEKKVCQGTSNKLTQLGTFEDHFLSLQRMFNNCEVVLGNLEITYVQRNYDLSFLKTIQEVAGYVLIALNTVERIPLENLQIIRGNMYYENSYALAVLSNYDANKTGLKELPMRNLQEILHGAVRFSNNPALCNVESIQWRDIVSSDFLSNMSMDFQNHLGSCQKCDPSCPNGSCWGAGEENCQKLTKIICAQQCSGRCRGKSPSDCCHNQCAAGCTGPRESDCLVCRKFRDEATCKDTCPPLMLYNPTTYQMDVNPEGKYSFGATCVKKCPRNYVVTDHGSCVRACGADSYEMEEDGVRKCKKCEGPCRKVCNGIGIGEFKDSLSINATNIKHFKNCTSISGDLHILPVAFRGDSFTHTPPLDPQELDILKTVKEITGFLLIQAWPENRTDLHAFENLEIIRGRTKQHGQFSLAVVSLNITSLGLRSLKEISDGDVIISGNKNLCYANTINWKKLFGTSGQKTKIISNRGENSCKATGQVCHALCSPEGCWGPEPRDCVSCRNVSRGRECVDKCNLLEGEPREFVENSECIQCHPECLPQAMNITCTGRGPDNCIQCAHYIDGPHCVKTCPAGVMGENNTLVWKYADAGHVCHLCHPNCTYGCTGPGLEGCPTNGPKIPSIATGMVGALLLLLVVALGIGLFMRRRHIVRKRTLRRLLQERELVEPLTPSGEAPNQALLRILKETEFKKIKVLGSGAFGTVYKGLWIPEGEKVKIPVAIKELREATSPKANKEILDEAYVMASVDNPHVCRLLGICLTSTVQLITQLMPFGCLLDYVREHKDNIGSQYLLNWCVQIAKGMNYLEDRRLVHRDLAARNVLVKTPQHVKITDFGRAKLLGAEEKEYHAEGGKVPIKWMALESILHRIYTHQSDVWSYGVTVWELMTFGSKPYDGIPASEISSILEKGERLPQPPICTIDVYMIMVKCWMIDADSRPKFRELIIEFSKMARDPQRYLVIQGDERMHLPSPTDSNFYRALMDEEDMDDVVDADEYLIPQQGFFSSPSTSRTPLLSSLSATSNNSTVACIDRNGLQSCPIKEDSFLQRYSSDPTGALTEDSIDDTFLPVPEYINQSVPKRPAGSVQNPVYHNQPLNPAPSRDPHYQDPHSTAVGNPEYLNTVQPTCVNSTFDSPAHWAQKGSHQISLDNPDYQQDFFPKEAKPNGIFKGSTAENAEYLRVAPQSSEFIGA
Experiment [7] shares this test system. Conditions: at 1 µM.
The subject of experiment [8] is Epidermal growth factor receptor (Homo sapiens), P00533 [L861Q]. Conditions: at 0.1 µM.
Experiment [9] has the same test system. Conditions: at 1 µM.
For experiment [10], the system named is Epidermal growth factor receptor (Homo sapiens), P00533 [T790M]. Conditions: at 0.1 µM.
Epidermal growth factor receptor (Homo sapiens), P00533 [T790M], sequence (P00533 whole entry T790M): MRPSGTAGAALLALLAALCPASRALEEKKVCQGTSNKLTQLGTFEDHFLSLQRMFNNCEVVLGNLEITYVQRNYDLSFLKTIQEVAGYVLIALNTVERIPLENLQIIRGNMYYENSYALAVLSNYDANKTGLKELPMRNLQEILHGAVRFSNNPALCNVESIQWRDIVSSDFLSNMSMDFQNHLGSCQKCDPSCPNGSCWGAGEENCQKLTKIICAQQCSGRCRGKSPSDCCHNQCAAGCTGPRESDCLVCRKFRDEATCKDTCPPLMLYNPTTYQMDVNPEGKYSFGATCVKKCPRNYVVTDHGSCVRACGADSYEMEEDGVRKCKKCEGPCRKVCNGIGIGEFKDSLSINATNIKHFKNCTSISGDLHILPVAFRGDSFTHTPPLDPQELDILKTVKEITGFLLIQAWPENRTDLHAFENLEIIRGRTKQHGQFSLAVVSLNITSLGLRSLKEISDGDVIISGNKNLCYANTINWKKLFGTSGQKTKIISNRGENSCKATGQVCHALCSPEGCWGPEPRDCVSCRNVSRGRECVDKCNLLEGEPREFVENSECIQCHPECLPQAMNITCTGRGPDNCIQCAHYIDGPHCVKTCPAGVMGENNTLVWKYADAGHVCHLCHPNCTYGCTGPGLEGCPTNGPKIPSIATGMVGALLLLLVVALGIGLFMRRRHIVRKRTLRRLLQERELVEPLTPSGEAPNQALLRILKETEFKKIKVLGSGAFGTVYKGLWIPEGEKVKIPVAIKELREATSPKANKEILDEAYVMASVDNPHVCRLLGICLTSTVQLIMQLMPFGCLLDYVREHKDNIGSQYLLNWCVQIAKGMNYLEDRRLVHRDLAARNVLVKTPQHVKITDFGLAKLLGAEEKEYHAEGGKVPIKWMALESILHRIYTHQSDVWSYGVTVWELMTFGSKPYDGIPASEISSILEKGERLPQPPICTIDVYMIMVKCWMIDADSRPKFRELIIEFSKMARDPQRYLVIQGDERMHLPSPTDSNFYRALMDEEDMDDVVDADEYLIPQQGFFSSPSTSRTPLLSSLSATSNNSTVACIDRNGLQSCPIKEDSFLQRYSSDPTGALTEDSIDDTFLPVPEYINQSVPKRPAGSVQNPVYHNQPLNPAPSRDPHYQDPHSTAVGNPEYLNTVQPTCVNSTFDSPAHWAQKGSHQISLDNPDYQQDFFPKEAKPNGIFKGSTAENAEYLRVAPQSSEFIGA

These results are taken from ChEMBL document CHEMBL1961873, “Compounds: GSK PKIS; Assays: Nanosyn kinase panel” (2012).

Several values for one entry are separate records, joined by “and”; a condition that tells them apart may be missing. Equal entries are not always repeated.

Epidermal growth factor receptor (Homo sapiens), sequence (P00533 whole entry): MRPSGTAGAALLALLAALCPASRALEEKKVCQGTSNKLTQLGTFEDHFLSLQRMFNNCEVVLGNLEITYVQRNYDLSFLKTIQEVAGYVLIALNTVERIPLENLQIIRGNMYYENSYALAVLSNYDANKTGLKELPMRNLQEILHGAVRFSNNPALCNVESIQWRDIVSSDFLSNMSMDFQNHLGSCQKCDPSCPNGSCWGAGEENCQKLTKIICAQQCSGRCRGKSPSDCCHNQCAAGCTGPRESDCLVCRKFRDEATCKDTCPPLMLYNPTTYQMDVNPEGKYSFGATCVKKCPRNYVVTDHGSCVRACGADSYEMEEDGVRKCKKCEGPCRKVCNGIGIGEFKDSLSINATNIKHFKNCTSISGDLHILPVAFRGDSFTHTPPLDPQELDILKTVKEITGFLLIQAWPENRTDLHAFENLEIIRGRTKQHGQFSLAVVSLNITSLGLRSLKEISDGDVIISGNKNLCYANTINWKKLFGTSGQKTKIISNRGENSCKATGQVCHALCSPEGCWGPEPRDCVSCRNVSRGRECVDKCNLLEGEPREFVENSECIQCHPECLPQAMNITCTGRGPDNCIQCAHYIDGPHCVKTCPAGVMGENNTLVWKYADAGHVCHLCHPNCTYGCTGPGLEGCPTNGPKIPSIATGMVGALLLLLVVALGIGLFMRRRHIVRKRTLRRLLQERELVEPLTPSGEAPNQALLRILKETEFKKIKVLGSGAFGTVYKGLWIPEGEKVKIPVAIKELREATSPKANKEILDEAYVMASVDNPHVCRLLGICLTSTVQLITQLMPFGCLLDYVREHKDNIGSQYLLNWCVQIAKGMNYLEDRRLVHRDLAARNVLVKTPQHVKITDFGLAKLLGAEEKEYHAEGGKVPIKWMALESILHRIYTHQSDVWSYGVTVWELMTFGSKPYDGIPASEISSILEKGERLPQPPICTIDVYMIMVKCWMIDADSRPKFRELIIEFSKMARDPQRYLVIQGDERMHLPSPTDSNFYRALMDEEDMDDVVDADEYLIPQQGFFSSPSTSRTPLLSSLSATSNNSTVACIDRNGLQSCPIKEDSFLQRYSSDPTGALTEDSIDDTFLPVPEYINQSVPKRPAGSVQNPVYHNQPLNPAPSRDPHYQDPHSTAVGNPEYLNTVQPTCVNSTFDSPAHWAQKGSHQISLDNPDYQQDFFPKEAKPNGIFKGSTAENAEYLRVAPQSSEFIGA
Epidermal growth factor receptor (Homo sapiens), P00533 [L861Q], sequence (P00533 whole entry L861Q): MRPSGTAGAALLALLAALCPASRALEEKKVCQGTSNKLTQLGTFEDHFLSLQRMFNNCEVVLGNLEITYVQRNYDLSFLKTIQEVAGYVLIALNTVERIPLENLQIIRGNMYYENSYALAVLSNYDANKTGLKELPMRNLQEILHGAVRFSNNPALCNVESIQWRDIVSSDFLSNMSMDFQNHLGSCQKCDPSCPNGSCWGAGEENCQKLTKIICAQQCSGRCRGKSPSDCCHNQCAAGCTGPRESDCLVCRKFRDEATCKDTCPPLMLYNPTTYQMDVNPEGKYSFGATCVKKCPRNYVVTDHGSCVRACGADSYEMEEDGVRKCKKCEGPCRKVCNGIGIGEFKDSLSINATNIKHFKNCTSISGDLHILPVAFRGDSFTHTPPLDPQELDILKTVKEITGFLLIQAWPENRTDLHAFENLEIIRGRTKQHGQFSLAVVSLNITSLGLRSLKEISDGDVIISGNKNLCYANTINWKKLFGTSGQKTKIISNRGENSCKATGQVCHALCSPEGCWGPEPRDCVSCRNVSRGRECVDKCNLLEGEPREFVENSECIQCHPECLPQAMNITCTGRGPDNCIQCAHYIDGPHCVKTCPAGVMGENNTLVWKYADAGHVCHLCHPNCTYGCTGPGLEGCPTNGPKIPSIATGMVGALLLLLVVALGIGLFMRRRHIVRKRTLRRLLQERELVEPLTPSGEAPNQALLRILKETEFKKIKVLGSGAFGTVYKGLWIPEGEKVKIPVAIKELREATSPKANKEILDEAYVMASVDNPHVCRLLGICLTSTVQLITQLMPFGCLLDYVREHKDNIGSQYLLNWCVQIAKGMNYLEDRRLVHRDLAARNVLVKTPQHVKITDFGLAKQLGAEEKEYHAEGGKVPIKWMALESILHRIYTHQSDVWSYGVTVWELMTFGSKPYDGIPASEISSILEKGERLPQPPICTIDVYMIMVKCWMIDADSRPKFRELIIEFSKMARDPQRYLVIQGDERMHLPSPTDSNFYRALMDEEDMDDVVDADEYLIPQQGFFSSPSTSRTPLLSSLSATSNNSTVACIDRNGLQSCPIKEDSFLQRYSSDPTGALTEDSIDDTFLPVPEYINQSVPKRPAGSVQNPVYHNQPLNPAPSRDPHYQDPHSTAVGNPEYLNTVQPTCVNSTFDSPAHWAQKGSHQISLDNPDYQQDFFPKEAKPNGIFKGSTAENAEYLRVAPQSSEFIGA

Turning to `Fc1ccc(Nc2nccc(-c3c(-c4ccc(C(F)(F)F)cc4)nn4ncccc34)n2)cc1F`, the inhibition was 0.02% in experiment [1]; 0.84% in experiment [2]; 1.01% in experiment [3]; -6.64% in experiment [4]; 2.88% in experiment [5]; 4.49% in experiment [6]. The inhibition in experiment [7] was 2.96%; in experiment [8], 2.39%; in experiment [9], -0.05%; in [10], 2.44%.

Turning to `CCOc1ccc2c(-c3ccnc(Nc4cc(OC)cc(C(F)(F)F)c4)n3)cnn2n1`, the inhibition is 0.11% in [1]; -0.19% in [2]; 1.4% in [3]; 2.81% in experiment [4]; 5.28% in experiment [5]; 2.28% in experiment [6]. Further, the inhibition in experiment [7] turned out to be 3.23%; in [8], 1.52%; in [9] it was 2.39%; in [10], 0.36%.

Turning to `CN1CCC(n2cnc(-c3ccc(F)cc3)c2-c2ccnc(NCCO)n2)CC1`, the inhibition in experiment [1] is 8.66%; in [2], 2.1%; in [3], 3.08%; in experiment [4], 0.6%; in experiment [5] it was 6.58%; in experiment [6], 0.99%. Moreover, the inhibition in [7] amounted to 11%; in [8], 4.45%; in experiment [9], 5.89%; in [10], 3.52%.

Take `CNC(=O)c1sc(-n2cnc3cc(OC)c(OC)cc32)cc1OCc1ccccc1C(F)(F)F`: the inhibition is 7.18% in experiment [1]; 2.3% in [2]; 2.7% in [3]; -0.83% in [4]; 2.09% in experiment [5]; 0.74% in [6]. Also, the inhibition was -0.13% in [7], 1.16% in experiment [8], 1.23% in experiment [9] and 0.64% in experiment [10].

For `CN1CCC(C(=O)Nc2n[nH]c3nc(-c4ccc(O)cc4)c(Br)cc23)CC1`, the inhibition is 7.63% and 4.28% in [1]; -0.34% and 1.94% in experiment [2]; 0.35% and 3.34% in [3]; -1.4% and 2.45% in [4]; -1.83% and 5.5% in [5]; 3.81% and 2.33% in experiment [6]. The inhibition was 5.88% and 4.98% in experiment [7]; 2.69% and 0.43% in experiment [8]; 2.01% and 1.22% in experiment [9]; 2.13% and 0.11% in [10].

Turning to `c1ccc(-c2n[nH]cc2-c2ccnc(-c3ccc(OCCn4ccnc4)cc3)c2)nc1`, the inhibition in experiment [1] was 1.94%; in experiment [2], 0.36%; in [3], 1.9%; in [4] it was 0.25%; in experiment [5], 5.66%; in experiment [6], 1.97%. In addition, the inhibition in experiment [7] was 24.5%; in experiment [8] it was -0.83%; in experiment [9] it was 5.84%; in [10] it was -1.24%.

As to `CN(c1ccc(NC(=O)NCCN2CCOCC2)cc1)c1ccnc(Nc2ccc(CS(C)(=O)=O)cc2)n1`, the inhibition was 13.1% in experiment [1]; 24.3% in experiment [2]; 76% in [3]; -0.15% in experiment [4]; 1.28% in experiment [5]; 3.77% in experiment [6]. In addition, the inhibition in experiment [7] is 6.75%; in [8], 2.81%; in [9], 3.82%; in [10] it was 2.04%.

Consider `CN(C)CCNC(=O)Nc1ccc(N(C)c2ccnc(Nc3ccc(CS(C)(=O)=O)cc3)n2)cc1`, for which the inhibition in experiment [1] was 1.47%; in [2], 0.92%; in experiment [3], 9.89%; in experiment [4] it was 1.32%; in experiment [5], 3.79%; in [6], 3.58%. The inhibition turned out to be 3.5% in experiment [7], 2.9% in [8], 2.38% in experiment [9] and 3.69% in experiment [10].

On to `Nc1ncnc2occ(-c3ccc(NC(=O)Nc4cc(C(F)(F)F)ccc4F)cc3)c12`, for which the inhibition in [1] is 41% and 18.6%; in experiment [2], 46.1% and 33.6%; in experiment [3] it was 80% and 79.7%; in [4] it was 1.05% and 12.5%; in experiment [5], 5.41% and 15.6%; in experiment [6] it was 2.23% and 3.14%. Besides, the inhibition was 1.42% and 3.22% in [7]; 3.11% and 1.25% in experiment [8]; 1.69% and 1.44% in experiment [9]; 1.74% and 0.3% in experiment [10].

Regarding `CCCNc1cccc(-n2ncc3c(N/N=C/c4ccncc4)ncnc32)c1`, the inhibition in experiment [1] stood at 12.1%; in experiment [2], 1.93%; in experiment [3], 7.68%; in experiment [4] it was 3.46%; in experiment [5], 33.5%; in [6], 14%. For the same compound, the inhibition is 71.8% in experiment [7], 2.74% in experiment [8], 31.4% in experiment [9] and -0.43% in [10].

Turning to `O=C(O[C@H]1CN[C@H](C#Cc2cc3ncnc(Nc4ccc5c(cnn5Cc5ccccc5)c4)c3s2)C1)N1CCOCC1`, the inhibition in experiment [1] was determined as 4.15%; in experiment [2], 0.56%; in experiment [3] it was 0.22%; in [4], 72.3%; in experiment [5], 83.3%; in [6], 14.2%. Further, the inhibition in experiment [7] was determined as 56.2%; in experiment [8], 25.9%; in [9], 44.2%; in experiment [10] it was 0.87%.

Regarding `COc1ccc(Nc2ncc(-c3ccccc3)o2)cc1OC`, the inhibition is -1.08% in experiment [1]; -0.12% in [2]; 5.66% in experiment [3]; 1.83% in experiment [4]; 5.16% in experiment [5]; -1.38% in experiment [6]. Further, the inhibition in [7] is 2.96%; in experiment [8], -1.19%; in experiment [9], 0.83%; in experiment [10] it was 0.72%.

Take `Nc1nonc1-c1nc2cnccc2n1C1CC1`: the inhibition in [1] was 2.08% and 1.45%; in [2], 1.46% and 1.25%; in [3], 2.24% and 0.96%; in experiment [4] it was 1.3% and -3.46%; in experiment [5], 4.4% and -3.77%; in experiment [6], 1.41% and 2.54%. For the same compound, the inhibition was 0.67% and 3.32% in experiment [7]; 4% and 2.76% in [8]; -0.36% and -1.27% in experiment [9]; 1.58% and 0.88% in [10].

Consider `NC(=O)c1ccc2c(-c3ccnc(NCCCO)n3)c(-c3ccc(F)cc3)nn2c1`, for which the inhibition came out at 7.7% in experiment [1]; 4.1% in [2]; 22.4% in experiment [3]; 1.88% in [4]; 17.3% in [5]; 10.1% in experiment [6]. Further, the inhibition in experiment [7] came to 50.6%; in [8] it was 4.58%; in experiment [9], 16.6%; in experiment [10], 2.86%.

For `COc1cc(N2CCN(C(C)C)CC2)ccc1Nc1nc(Nc2cccc(F)c2C(=O)O)c2cc[nH]c2n1`, the inhibition came to 7.02% in experiment [1]; 1.68% in experiment [2]; 1.98% in experiment [3]; 0.15% in experiment [4]; 3.33% in experiment [5]; 4.84% in experiment [6]. In addition, the inhibition came to 12.6% in experiment [7], 4.97% in experiment [8], 5.54% in experiment [9] and 6.09% in experiment [10].

Broadly, the inhibition is the change of the read-out against control, counted positive when it falls.
